Reference: PubChem BioAssay
Values without a mark were called inactive. Activity calls are given as the source filed them.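 How the source made its calls: active means inhibition above the hit cutoff set in the earlier primary screen (cut at about 27% in these data); inactive means the rest.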

Biological target: Protein phosphatase methylesterase 1 (Homo sapiens) (UniProt Q9Y570)
Test: PME-1 inhibitor activity retest, confirmation, biochemical, fluorescence polarization, FP-Rh probe, triplicate (AID 2171);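 further: 0% = enzyme with DMSO and 100% = wells lacking PME-1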
Settings: recombinant PME-1, FP-Rh probe fluorescence polarization; at 5.9 µM; stronger effect = higher value

Sequence of Protein phosphatase methylesterase 1 (Homo sapiens) (Q9Y570 whole entry, looked up): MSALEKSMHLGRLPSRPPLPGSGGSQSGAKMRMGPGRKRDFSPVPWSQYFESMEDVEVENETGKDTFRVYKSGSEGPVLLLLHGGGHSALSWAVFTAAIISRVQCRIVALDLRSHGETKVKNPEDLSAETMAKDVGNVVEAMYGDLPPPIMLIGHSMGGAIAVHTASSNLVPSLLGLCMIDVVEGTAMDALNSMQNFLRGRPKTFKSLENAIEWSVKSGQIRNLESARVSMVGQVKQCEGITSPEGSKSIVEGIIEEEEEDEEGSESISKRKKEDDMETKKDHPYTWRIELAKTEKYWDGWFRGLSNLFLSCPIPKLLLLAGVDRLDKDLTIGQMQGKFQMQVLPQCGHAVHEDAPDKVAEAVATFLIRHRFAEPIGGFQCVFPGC

| Structure (SMILES) | inhibition |
| --- | --- |
| Cn1c(N/N=C/c2c[nH]c3ccccc23)nc2ccccc21 | 28.6% (active) |
| Oc1ccccc1-c1nc2c3ccccc3c3ccccc3c2[nH]1 | 21.4% |
| O=C(N/N=C/c1c[nH]c2ccccc12)c1cc(-c2ccc3ccccc3c2)n[nH]1 | 10.8% |
| CCC(=O)NC(c1cccs1)c1cc([N+](=O)[O-])c2cccnc2c1O (stereo not given) | 25.9% |
| COc1ccc(N=C2NC(=O)S/C2=C\c2ccc(N(C)C)cc2)cc1 | 37.2% (active) |
| Cc1ccc(-n2[nH]c(C)c(/C=N/Nc3ccc([N+](=O)[O-])cc3[N+](=O)[O-])c2=O)cc1C | 33.5% (active) |
| Nc1ccc(Br)c2c1C(=O)c1ccccc1C2=O | 21% |
| CCc1ccc(S(=O)(=O)/N=C2/C=C(Sc3ncn[nH]3)C(=O)c3ccccc32)cc1 | 52.9% (active) |
| CCn1c(CSc2nnc(-c3ccncc3)n2CCOC)nc2cc(C(=O)O)ccc21 | 51.1% (active) |
| O=c1[nH]n2c(=O)c3c([nH]c2c1N=Nc1cccc(C(F)(F)F)c1)CCCC3 | 60.6% (active) |
| Nc1[nH]n(-c2ccccc2)c(=O)c1N=Nc1ccc2ncsc2c1 | 31.1% (active) |
| CCOc1ccc(NC(=O)Nc2ccc3c(c2)N(C)C(=O)CS3)cc1 | 14.8% |
| CCn1c(C)c(/C=N/Nc2nc3ccccc3s2)c2ccccc21 | 16.8% |
| COc1ccc2[nH]c(O)c(N=NC(=O)c3ccc(NS(=O)(=O)c4cccs4)cc3)c2c1 | 19.4% |
| Cn1c(=N)n(CC(=O)c2ccc(Br)cc2)c2ccccc21 | 13.3% |
| Cc1c(C(=O)OC/C(O)=C(\C#N)c2nc3ccccc3[nH]2)oc2ccccc12 | -5.29% |
| Fc1cccc2sc(Nc3nc4cc5c(cc4s3)OCO5)nc12 | 76.3% (active) |
| Cc1csc(NC(=O)c2sc3nc(-c4cccs4)ccc3c2N)n1 | 42.6% (active) |
| COc1ccc(C2Nc3cccc4cccc(c34)N2)cc1Br | 15.1% |
| Oc1ccc(/C=N/Nc2ccc(C(F)(F)F)cn2)c(O)c1 | 17.8% |

| Structure (SMILES) | inhibition |
| --- | --- |
| COc1ccc(NS(=O)(=O)c2ccc(N/N=C(\C)c3ccncc3)c([N+](=O)[O-])c2)cc1 | 26.3% (active) |
| Nc1nonc1N/N=C/c1c(O)ccc2ccccc12 | 23.6% |
| COc1ccc2[nH]c3c(N4CCc5ccccc5C4)ncnc3c2c1 | 30.2% (active) |
| CCOc1cc(/C=N/NC(=O)c2cccc([N+](=O)[O-])c2)ccc1OS(=O)(=O)c1ccccc1 | 19.9% |
| N#CCSc1nc2c(cc1C#N)CCCCCC2 | 22.3% |
| Cc1ccc(C(=O)O)cc1N1C(=O)c2cccc3c([N+](=O)[O-])ccc(c23)C1=O | 38.7% (active) |
| CC(=O)Nc1ccc(Nc2nc(C)c([N+](=O)[O-])c(Nc3ccccc3)n2)cc1 | 19.7% |
| CN(C)S(=O)(=O)c1cccc(NC(=O)c2cc([N+](=O)[O-])ccc2N2CCCCC2)c1 | 43.2% (active) |
| CCOc1ccc(/C=N/Nc2cc(N3CCOCC3)nc(C)n2)c(O)c1 | 26.4% (active) |
| Cc1cccc2c(N=O)c(O)[nH]c12 | 54.3% (active) |
| NNc1nc2cc3c(cc2s1)OCCO3 | 8.82% |
| Cn1c2ccccc2c2cc(/C=N/NC(=O)c3cc(O)ccc3O)ccc21 | 40.5% (active) |
| CCOc1cccc(/C=C/c2ccc3cccc(O)c3n2)c1O | 26.6% (active) |
| O=C(N=Nc1c(O)n(Cc2ccccc2)c2ccccc12)c1cc2ccccc2cc1O | 54.8% (active) |
| O=[N+]([O-])c1cccc(N/N=C/c2cccc(O)c2O)c1 | 32.9% (active) |
| Nc1c(C(=O)Nc2ccccc2F)sc2nc(-c3ccco3)ccc12 | 19.9% |
| N#Cc1cc2ccccc2nc1SCC(=O)Nc1ccccc1N1CCOCC1 | 20.3% |
| Cc1c(C(=O)N/N=C/c2ccc(O)c(Br)c2)sc(N)c1C#N | 49.7% (active) |
| O=c1[nH]n2c(=O)c3c([nH]c2c1N=Nc1cccc(Cl)c1)CCCC3 | 61.8% (active) |
| CCOc1ccc(N=Nc2c(=O)[nH]n3c(=O)c4c([nH]c23)CCCC4)cc1 | 24.8% |
